# Screens from PubChem.
# The list is not random: actives were taken first. Their share in the collection is about 7.6%.
# Giardia kill: Giardia lamblia killing. activity change, % at 7.66 µM, hits read low. 340,000 tested, 0.15% active. Giardia lamblia trophozoite viability; in the data active = activity change below about -80%; inconclusive = between about -30% and that limit;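 note: parasites exposed to compound for two days anaerobically before the ATP read; % is set by controls: 0 for no effect and ±100 for the full control effect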
#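 Anaerobic 48 hrs incubation at 37 deg C of 100 trophozoites/well with test compounds; ATPLite 1-Step luminescence, 15-30 min RT, reports cellular ATP as viability.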
# ELG1 repair inh: blocks ELG1-dependent DNA repair in HEK293T cells; HEK293T ELG1-luciferase reporter, luminescence, 16 h; DNA damage induced by 5-fluorouridine; Potency, µM (doses to about 46.1 µM), inactives show at the top dose activity change, negative = inhibition, most hits filed as inhibitors; 330,000 tested, 2.3% active; AID 504467; note: potency is the fitted concentration of half-maximal effect; % is set by controls: 0 for no effect and ±100 for the full control effect; nearly all actives have a fitted effect of over 55% in size
#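 Step one: seed 2,000 cells per well. Step two: pin-transfer compound or DMSO alongside 5-fluorouridine. Step three: incubate 16 hr, 37 °C, 5% CO2. Step four: add ONE-Glo, wait 30 min, read luminescence.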
# RORg inh: ROR gamma (mouse) transcription inhibition. P51450. Drosophila S2 Gal4-RORgamma UAS-luciferase reporter, 20 h. Potency, µM (series often up to 53.6 µM), without a hit: top-dose activity change, negative = inhibition, hits mostly inhibitors. 310,000 tested, 5.4% active. AID 2551; note: potency is the fitted concentration of half-maximal effect; % is set by controls: 0 for no effect and ±100 for the full control effect; nearly all actives have a fitted effect of over 60% in size
# Target sequence (P51450 whole entry, looked up, the tested form may be a part): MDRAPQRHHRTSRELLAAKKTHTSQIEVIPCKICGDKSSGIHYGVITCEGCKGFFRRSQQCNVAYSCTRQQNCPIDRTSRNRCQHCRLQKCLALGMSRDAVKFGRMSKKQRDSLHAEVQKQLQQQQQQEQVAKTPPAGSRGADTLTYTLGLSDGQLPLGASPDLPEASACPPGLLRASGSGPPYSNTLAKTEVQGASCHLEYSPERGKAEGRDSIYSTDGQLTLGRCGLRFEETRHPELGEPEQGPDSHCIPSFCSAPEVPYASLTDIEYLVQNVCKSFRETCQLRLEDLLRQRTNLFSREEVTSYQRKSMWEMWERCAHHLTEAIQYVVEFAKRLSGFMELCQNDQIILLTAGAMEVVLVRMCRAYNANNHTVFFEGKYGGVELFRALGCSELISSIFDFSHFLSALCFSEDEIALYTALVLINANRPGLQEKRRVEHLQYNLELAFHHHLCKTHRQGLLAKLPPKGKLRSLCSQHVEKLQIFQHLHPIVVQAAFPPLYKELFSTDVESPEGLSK
#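 Drosophila S2 cells stably expressing Gal4-DBD/mouse RORγ fusion under metallothionein promoter plus UAS-luciferase; compound 1 h, then 700 uM CuSO4 induction for 20 h at ambient temperature; inhibition read as reduced luminescence.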
# BRCA1 expr act: BRCA1 expression activation | MCF7-BRCA1-FFLuc reporter, luminescence, 48 h; response scale: scaled: vehicle 0%, 10 µM genistein 100% | Potency, µM (top dose mostly 46.1 µM), for inactives: top-dose activation, usual class: activators | 380,000 tested, 1.1% active; note: potency is the fitted concentration of half-maximal effect; nearly all actives have a fitted effect of over 80% in size
#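 Reporter cells (MCF7, BRCA1 promoter-firefly luciferase) received library compounds across a concentration series for 48 h. End-point luminescence was measured and concentration-effect curves derived after normalization.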
# VP16 counter: inhibits Gal4-VP16 luciferase reporter, ROR gamma counter-screen; Drosophila S2 Gal4-VP16 UAS-luciferase, luminescence, 20 h; Potency, µM (doses to about 53.6 µM), inactives show top-dose activity, negative = inhibition, usual class: inhibitors; 310,000 tested, 3.5% active; AID 2546;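 note: Gal4-VP16 expression switched on by copper sulfate through the metallothionein promoter; potency is the fitted concentration of half-maximal effect; % is set by controls: 0 for no effect and ±100 for the full control effect; nearly all actives have a fitted effect of over 50% in size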
# p53 reactivation: mutant p53 re-activation in reporter cells | AID 504706 | 320,000 tested, 0.063% active | H1299 p53-A138V BP100-luciferase reporter, luminescence, 24 h | Potency, µM (series often up to 92.2 µM), inactives show top-dose activity change, positive = activation, hits mostly activators; note: potency is the fitted concentration of half-maximal effect; % of control where 0% means no effect; nearly all actives have a fitted effect of over 45% in size
#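 p53-null H1299 cells stably carrying temperature-sensitive p53-A138V and a BP100-luciferase reporter were pinned with compounds (4-point, 1:5 series) and held 24 hrs at 37 deg C. Luminescence was read 10 min after detection reagent.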
# Starred values were filed as active, the others as inactive; ? = inconclusive; · = no result shown; [ ] = remark or other dose. Unless noted, calls come from the whole dose curve; as a rule, active = well fitted curve in the direction sought with a large enough effect; inconclusive = small, poorly fitted or top-dose-only effect, or another doubt; inactive = no such curve, though single readings can be large; an effect the other way counts as inactive or inconclusive.
SMILES,Giardia kill,ELG1 repair inh,RORg inh,BRCA1 expr act,VP16 counter,p53 reactivation
COc1ccc(-c2csc3ncnc(NCCO)c23)cc1,-5,?,1%[1.91 µM],-11%,-14%,·
O=C1N[C@@H](Cc2c[nH]c3ccccc23)COC(=O)[C@H](Cc2ccc(F)cc2)C/C=C\C[C@@H]1CC(=O)N(CCO)Cc1ccccc1,-10,23µM*,·,-69%,·,14%
Cc1cccc(-c2noc(CN(C(=O)c3ccc(C)c(C)c3)C(C)C)n2)c1,·,·,·,-39%,·,·
Cc1ccnc(SCc2cc(=O)c(OC(=O)c3ccc(Cl)c([N+](=O)[O-])c3)co2)n1,7,21µM*,10µM*,-9%,11µM*,-5%
N#CC1=C2SCN(c3ccccc3)CN2C(=O)CC1c1c(Cl)cccc1Cl (configuration not stated),0,?,16µM*,-2%,?,?
Cc1ccc2nc(C(F)C(F)(F)F)[nH]c2c1 (configuration not stated),12,?,?,-2%,-4%,8%
N/C(=N\NC(=O)c1sccc1OCc1ccc(Cl)cc1Cl)c1ccccn1,9,?,2.2µM*,-63%,5.6µM*,9%
CN1C(=O)/C(=C/c2cc3c(cc2Br)OCO3)NC1=S,-18,9%,4.5µM*,-9%,?,-2%
CCN(CC)C(=O)c1ccc(NS(=O)(=O)c2ccc3[nH]c(=O)[nH]c3c2)cc1,-5,18µM*,11%,8%,-24%,-9%
Cc1[nH]c(=S)sc1Cc1ccc(F)cc1,-13,-9%,4µM*,-25%,10µM*,8%
CCCn1nnnc1NC(=O)c1ccc(C)cc1Cl,6,10%,3.5µM*,4%,6.3µM*,4%
CCc1cc(C(=O)NNC(=S)Nc2cc(C)ccc2C)cs1,-5,1%,-18%,-1%,-4%,20%
O=C(c1noc2c1CCc1ccccc1-2)N1CCCc2ccccc21,-10,?,19%,27%,1%,?
CC(=O)Nc1cc2ccccc2oc1=O,2,13%,23%,7%,-11%,5%
CCOc1ccccc1NC(=O)C(=O)/C=C(\O)c1cc(OC)ccc1OC,10,-26%,?,-31%,?,0%
Cc1cc(C)c([N+](=O)[O-])cc1NC(=O)CCS(=O)(=O)c1ccccc1,2,-1%,22%,-13%,-4%,-2%
CCCCCn1c(=S)[nH]c2ncccc2c1=O,13,?,1.1µM*,11%,2.8µM*,-2%
O=C1[C@H]2[C@@H](c3ccccc3)N[C@]3(CCCN(Cc4ccc(C(F)(F)F)cc4)C3=O)[C@H]2C(=O)N1Cc1ccccc1,·,·,·,-56%,·,·
CO[C@H]1COC(=O)[C@H](C)COC(=O)[C@@H](OCc2ccccc2)/C=C\[C@@H]1C,·,·,-7%[10 µM],·,-1%[10 µM],·
O=C(c1ccc(F)cc1F)N1CCN(c2ncccn2)CC1,1,-6%,7%,1%,-3%,2%
CC(C)(C)NC(=O)CC1C[C@H](C(=O)N2CCCCC2)[C@@]2(CCc3ccccc3)c3[nH]c4ccccc4c3CCN2C1=O (some centres not stated),-18,13%,·,-1%,·,7%
CN(C)c1ccc(-c2nc3cnccn3c2Nc2ccc3c(c2)OCCO3)cc1,30,?,0%,44%,-10%,6%
COC(=O)c1ccccc1NC(=O)Cn1c(=O)n(CCC(=O)NCc2ccc3c(c2)OCO3)c(=O)c2ccccc21,·,·,·,3%,·,·
COc1ccc(NC(=S)N(CCCN2CCOCC2)Cc2cn(C)c3ccccc23)cc1OC,12,-11%,-13%,-15%,0%,-13%
Cc1cccc(C2CC3(CC(C)(C)NC(=S)N3)Oc3cc(O)ccc32)c1 (configuration not stated),21,?,10µM*,-22%,-17%,-6%
SMILES,Giardia kill,ELG1 repair inh,RORg inh,BRCA1 expr act,VP16 counter,p53 reactivation
CCOC(=O)[C@@H]1[C@H]2COc3ccccc3[C@H]2N2C(=O)N(c3cccc(Cl)c3)C(=O)[C@]12C,6,-3%,·,0%,·,3%
CN1CCN(C(=O)CCN2C(=O)/C(=C/c3cccc(Br)c3)SC2=S)CC1,-4,1%,16µM*,-48%,-14%,?
CN(C)c1ccc(C(=S)N2CCN(Cc3ccccc3)CC2)cc1,13,7%,13µM*,-19%,-4%,-1%
CN(C)S(=O)(=O)c1cccc(NC(=O)CCCc2nc3ccccc3c(=O)[nH]2)c1,-8,9%,·,-10%,·,-3%
Cc1ccccc1NC(=O)CCC(=O)N/N=C/c1cc([N+](=O)[O-])ccc1O,12,?,4µM*,-62%,?,?
CCN(CC)C(=S)SCC(=O)c1ccccc1,-14,?,6%,7.9µM*,-7%,6%
O=C(COc1ccc(Nc2ccccc2)cc1)Nc1ccncc1,-7,18µM*,·,-20%,·,-4%
Cc1ccc(S(=O)(=O)N2CCSC2=Nc2ccccc2)cc1,·,0%,2%,·,4%,-8%
Cc1cc(O)c(C)c(O)c1/C=N/NC(=O)c1cccnc1,-15,?,7.9µM*,-52%,7.9µM*,·
CS(=O)(=O)N1CCC(C(=O)Nc2ccccc2)CC1,0,13%,0%,-1%,-6%,8%
CN1CCN(CCC(=O)N/N=C/c2cc([N+](=O)[O-])ccc2O)CC1,-9,-8%,?,0%,?,-6%
O=C1/C(=C/c2ccc3c(c2)OCO3)SC(=S)N1CCC(=O)N(CCO)c1ccccc1,·,·,·,-70%,·,·
O=C(Nc1ccccn1)c1ccc(Br)c(S(=O)(=O)N2CCCC2)c1,12,-2%,22%,33%,14%,25%
COc1ccccc1C1C([N+](=O)[O-])=CC([N+](=O)[O-])=CN1C (configuration not stated),-83*,?,?,-10%,11µM*,8%
Cc1cc(=O)oc2cc(OCC(=O)N/N=C/c3cc([N+](=O)[O-])ccc3O)ccc12,8,?,1.3µM*,2%,2.2µM*,0%
Cc1cc(C)c(C(=O)COC(=O)c2ccc([N+](=O)[O-])o2)cc1C,9,-5%,?,39%,-9%,22%
N#Cc1ccccc1Sc1ccccc1C(=O)NCC(c1ccco1)N1CCCCC1 (configuration not stated),-30,3%,·,-25%,·,0%
Fc1ccccc1Nc1nc(-c2ccncc2)nc2ccccc12,8,2.6µM*,-16%,-3%,-17%,2%
O=C(Nc1nc2ccccc2[nH]1)NC1CCCCC1,7,?,11µM*,23%,?,23%
O=C(/C=C/c1ccccc1)NC(=S)NNC(=O)c1cccnc1,11,4%,10µM*,-3%,?,3%
Cc1ccnc(NC(c2cccnc2)c2ccc3cccnc3c2O)c1 (configuration not stated),3,?,3.2µM*,-82%,?,8%
